Compounds with a hit are over-represented: about 28% of the library has one in this group of screens.
CYP2C9 activ – human CYP2C9 activators, primary screen, biochemical, luminescence; Cytochrome P450 2C9 (Homo sapiens), P11712; recombinant CYP2C9, luciferin-H conversion; hits give high values; factor 1 = untreated enzyme, 0 = blocked; activation factor at 5 µM; actives 1.4% (n = 96,000); AID 1024, 2008;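 active = activation factor of 2 or more for CYP2C9 at a 5 µM dose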;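 note: 0 = sulfaphenazole-blocked wells and 1 = vehicle-only wells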
Target sequence (P11712 whole entry, looked up): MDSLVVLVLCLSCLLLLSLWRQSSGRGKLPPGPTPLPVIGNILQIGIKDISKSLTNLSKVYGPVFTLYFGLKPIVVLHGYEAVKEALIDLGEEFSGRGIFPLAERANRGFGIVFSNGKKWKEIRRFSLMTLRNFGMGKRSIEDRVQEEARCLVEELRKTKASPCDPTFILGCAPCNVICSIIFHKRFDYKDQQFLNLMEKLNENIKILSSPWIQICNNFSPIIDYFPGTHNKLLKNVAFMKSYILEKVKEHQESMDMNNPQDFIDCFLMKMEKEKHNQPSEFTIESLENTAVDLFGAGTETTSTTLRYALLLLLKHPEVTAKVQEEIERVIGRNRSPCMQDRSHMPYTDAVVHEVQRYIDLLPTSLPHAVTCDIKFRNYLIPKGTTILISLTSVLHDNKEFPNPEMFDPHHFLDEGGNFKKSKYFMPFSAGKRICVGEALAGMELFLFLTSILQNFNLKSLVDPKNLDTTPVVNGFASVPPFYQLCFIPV
CYP2C9 inh – blockers of cytochrome P450 2C9 activity – biochemical, luminescence, ADME assay, primary screen; inhibition, % at 5 µM; actives 20% (n = 96,000); CYP2C9 Supersomes, luciferin-H conversion; AID 777, 2007;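 active = blocking of liver enzyme CYP2C9 beyond about 50% at 5 µM, limit read from the data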
CYP2C19 act – human CYP2C19 activators, primary screen, biochemical, luminescence | Cytochrome P450 2C19 (Homo sapiens), P33261 | activation factor at 5 µM | 96,000 tested, under 10 active | recombinant CYP2C19, luciferin-H EGE luminescence; hits give high values; 0 = fully inhibited enzyme, 1 = untreated enzyme;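 active = activation factor of at least 2 at 5 µM in the primary screen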;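 note: 0 = wells with 2.5 mM tranylcypromine and 1 = vehicle-only wells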
CYP2C19 inh – blockers of cytochrome P450 2C19 activity – biochemical, luminescence, ADME assay, primary screen. P33261. actives 21% (n = 96,000). CYP2C19 Supersomes, luciferin-H EGE luminescence, 30 min. inhibition, % at 5 µM. AID 778, 2007;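 active = CYP2C19 inhibition above a set limit at 5 µM in the primary screen, cut at about 50% in these data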;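 note: plate controls were negative control wells for no effect and 2.5 mM tranylcypromine positive control for full effect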
PLK1 PBD inh – Plk1 polo box domain binding inhibitors, primary screen, biochemical, fluorescence polarization | AID 693, 2007 | inhibition, %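 (tested at about 20 µM)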 | Plk1 PBD phosphopeptide binding | actives 0.13% (n = 97,000); in the data active = inhibition above about 34%, passing the limit was not always enough
PLK1 inh – human PLK1 kinase inhibitors, primary screen, biochemical, TR-FRET. inhibition, % at 10 µM. actives 0.53% (n = 97,000). Serine/threonine-protein kinase PLK1 (Homo sapiens), P53350. recombinant PLK1 kinase, TR-FRET peptide phosphorylation;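 active = inhibition of 50% or more in the single-concentration screen; inactive = inhibition below 50%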;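 note: 0% = DMSO max control and 100% = H-89 dihydrochloride min control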
An asterisk follows results filed as active; . = no result given.

SMILES | CYP2C9 activ | CYP2C9 inh | CYP2C19 act | CYP2C19 inh | PLK1 PBD inh | PLK1 inh
COc1ccc2ccc(Oc3ncccn3)cc2c1 | 1 | -2 | 0.6 | 36 | 4 | -3
CCC1=NN(C(=O)CCc2ccccc2)C(O)(C(F)(F)F)C1 (centres undefined) | 0.5 | 48 | 0.3 | 67* | 2 | -1
COc1ccc(Oc2cc(C(F)(F)F)cnc2C(N)=O)cc1 | 0.6 | 36 | 0.3 | 67* | -5 | 1
NC(=O)C1CCN(C2CC(=O)N(c3ccc(F)c(Cl)c3)C2=O)CC1 (centres undefined) | 0.9 | 8 | 1 | -3 | 0 | -6
COc1ccc(-n2c(C)nnc2SCC(=O)N2C(C)CCCC2C)cc1 (centres undefined) | 0.9 | 6 | 1 | -1 | -15 | -8
O=C(CSc1nn(-c2ccccc2)c(=S)s1)NC(=O)NCc1ccco1 | 0.5 | 47 | 0.7 | 35 | -10 | -14
CC(NS(=O)(=O)c1ccccc1)C1COc2ccccc2O1 (centres undefined) | 0.9 | 11 | 0.5 | 54* | -33 | -9
CCn1c(COc2cccc(C)c2)nnc1SCC(=O)Nc1cccc(C(=O)O)c1 | 0.2 | 79* | 1.2 | -19 | 11 | -13
O=C1CN(C(=O)OCc2ccccc2)c2ccccc2N1 | 0.6 | 43 | 0.3 | 69* | 27 | -10
O=C(O)CSc1ccccn1 | 1 | -1 | 0.9 | 5 | 5 | -1
COCCN1C=C(C(=O)OC)C(c2cc(Br)c(OC)c(OC)c2)C(C(=O)OC)=C1 | 0.1 | 91* | 0.5 | 45 | 9 | -2
CCCCc1ccc(S(=O)(=O)NCCc2ccncc2)cc1 | 0.3 | 68* | 0 | 100* | 14 | -13
CCCCn1cnc2c(cnn2-c2ccc(Cl)cc2)c1=O | . | . | . | . | -12 | -10
CC(C)NC(=O)c1ccc(CS(=O)(=O)c2ccc(Br)cc2)o1 | 0.5 | 46 | 0.9 | 13 | -22 | 1
COc1ccc(OC)c(NC(=O)NCc2ccc(F)cc2)c1 | 0.7 | 28 | 0 | 99* | -8 | 3
COc1ccc(C)cc1-n1nnnc1SCc1cc(=O)n2cc(C)ccc2n1 | 0.9 | 13 | 0.4 | 61* | . | .
O=S(=O)(c1ccccc1)N(Cc1ccccc1)c1ccccn1 | 0.4 | 57* | 0.3 | 67* | -4 | 5
COc1ccc(N(CN2C(=O)C3CC=CCC3C2=O)C(=O)c2ccco2)cc1 (centres undefined) | 1.2 | -16 | 1.1 | -9 | 10 | -8
CC(C)CNC(=O)CCCc1ccccc1 | 0.6 | 42 | 0.2 | 83* | -8 | -2
CCCc1nnc(SCC(=O)N2CCCCC2)n1CC1CCCO1 (centres undefined) | 0.8 | 19 | 1 | 1 | 20 | -7
CCOC(=O)c1cnn(-c2ncnc3c2cnn3Cc2ccccc2)c1N | . | . | . | . | 7 | -7
O=C(CN1C(=O)COc2ccccc21)N1CCN(c2ccccc2F)CC1 | 1 | -3 | 0.6 | 44 | . | .
O=C(Nc1ccc(Br)c(Cl)c1)C1CC1 | 0.9 | 8 | 0.7 | 26 | -9 | -3
CCN(CC)C(=O)CSCC(=O)Nc1ccccc1 | 1 | -3 | 0.4 | 57* | 27 | -7
CCOC(=O)C1=C(Cn2cnc3ccccc32)NC(=O)NC1c1cc(C)ccc1C (centres undefined) | 0.7 | 30 | 0.5 | 46 | -28 | -10
SMILES | CYP2C9 activ | CYP2C9 inh | CYP2C19 act | CYP2C19 inh | PLK1 PBD inh | PLK1 inh
CCSC1=C(C#N)C2(CCCCC2)C(C#N)=C(N)N1 | 0.2 | 84* | 0.4 | 59* | 6 | -7
CCC(=O)N1CCN(c2ccc(Cl)cc2NC(=O)c2ccc3c(c2)OCCO3)CC1 | 0.3 | 71* | 0.7 | 26 | -4 | -3
CCCOc1c(OC)cccc1C1CC(=O)Nc2cc3c(cc21)OCO3 (centres undefined) | 0.5 | 52* | 0 | 96* | 4 | 0
COCCCN(C(=O)Nc1ccccc1)C(C)c1ccncc1 (centres undefined) | 0.4 | 60* | 0.2 | 77* | -17 | -11
CCCCNC(=O)C1CC(c2c(Cl)cccc2Cl)=NO1 (centres undefined) | 4.8* | -385 | 0.7 | 27 | 5 | -2
O=C1CCCc2c1cc(-c1ccccc1)n2-c1ccccc1 | 0.8 | 16 | 0.9 | 15 | -33 | -11
CCC(C)NC(=O)C1CCCN(C(=O)Nc2ccc(F)cc2)C1 (centres undefined) | 1 | 1 | 0.8 | 16 | . | .
Cc1ccc(C(=O)CCNc2ccc(Cl)cc2)o1 | 0.6 | 37 | 0.1 | 92* | 15 | 4
COc1ccc(C(=O)c2ccccc2)cc1Br | 2.2* | -119 | 0.5 | 50 | -11 | -7
O=C(Cn1cnc2ccccc2c1=O)NC1CCCc2ccccc21 (centres undefined) | 1 | 4 | 1 | 0 | -8 | -14
c1ccc(CNn2nnnc2-c2ccccc2)cc1 | 0.9 | 13 | 0.3 | 68* | -23 | -12
CC1CCCCN1C(=O)Cn1c(=O)n(CCC(=O)NCc2ccco2)c(=O)c2sccc21 (centres undefined) | 0.9 | 9 | 1.1 | -10 | 21 | -15
O=C(NCCCn1ccnc1)c1ccccc1NS(=O)(=O)c1ccc(F)c(F)c1 | 0 | 100* | 0 | 99* | -38 | -9
CCC(=O)c1ccccc1OCCSc1nc(C)cc(=O)[nH]1 | 0.5 | 45 | 0.3 | 72* | -5 | -11
COc1ccc(C)cc1S(=O)(=O)N1CCN(c2cccc(C(F)(F)F)c2)CC1 | 0.8 | 24 | 0 | 98* | -13 | -5
CCOc1ccccc1OCCCC(=O)Nc1ccc(OC)nc1 | 1.7 | -74 | 0.6 | 44 | . | .
O=S(=O)(c1ccc(OCC(O)CN2CCCC2)cc1)N1CCOCC1 (centres undefined) | 0.6 | 38 | 1 | 0 | 3 | -16
O=C(CN1C(=O)CC(c2ccccc2)=Nc2ccccc21)NCc1ccco1 | 0.3 | 71* | 0.6 | 40 | 5 | -10
CC1CN(C2CCN(C(=O)c3ccccc3)CC2)CC(C)O1 (centres undefined) | 1.1 | -8 | 1.1 | -6 | . | .
CCC(=O)c1cccc2c1N=CC1=C(CC(C)(C)CC1=O)N2 | 0.5 | 55* | 0.7 | 27 | 37 | -5
CC12CC(c3ccccc3O1)N(C(=O)c1ccco1)C(=S)N2c1ccc(F)cc1 (centres undefined) | 0.6 | 45 | 0.4 | 63* | 8 | -5

Screens as filed in PubChem.
